# Hits are enriched below; roughly 3.5% of the tested compounds scored in any of these assays.
# FBW7 activator: human FBW7 E3 ligase activation, primary screen; Q969H0; AlphaScreen FBW7–phospho-cyclin E peptide binding, activator screen; normalized activity (activation), % at 26.1 µM; 0.13% of 650,000 active; AID 1259310; in the data active means normalized activity above about 1.9%;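 further: purified mutant Fbw7 with reduced substrate affinity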
# GPR151 activ: activates the human receptor GPR151; 1% of 650,000 active; activation, % at 11.2 µM; PathHunter beta-arrestin GPR151 cells, luminescence; Q8TDV0; in the data active means activation above about 4.9%;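 further: 0% = median of compound wells and 100% = cells with positive control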
# Target sequence (Q8TDV0 whole entry, looked up): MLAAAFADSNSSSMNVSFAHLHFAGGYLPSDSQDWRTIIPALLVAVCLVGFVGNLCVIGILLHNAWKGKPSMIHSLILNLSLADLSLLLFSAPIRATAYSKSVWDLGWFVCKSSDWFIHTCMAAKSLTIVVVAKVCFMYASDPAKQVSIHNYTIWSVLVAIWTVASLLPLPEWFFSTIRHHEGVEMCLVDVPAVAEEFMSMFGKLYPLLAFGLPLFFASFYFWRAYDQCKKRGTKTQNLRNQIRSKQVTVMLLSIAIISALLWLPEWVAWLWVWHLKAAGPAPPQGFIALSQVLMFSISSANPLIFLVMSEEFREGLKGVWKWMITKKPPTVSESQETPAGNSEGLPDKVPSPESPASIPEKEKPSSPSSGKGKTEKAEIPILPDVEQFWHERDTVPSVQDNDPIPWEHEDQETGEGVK
# TEAD-YAP block: TEAD-YAP interaction inhibition | HEK-TIYL cells, TEAD-Gal4/YAP UAS-luciferase luminescence | inhibition, % at 9.12 µM | 1.4% of 640,000 active; in the data active means inhibition above about 32%;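 further: 0% = median of test compound wells and 100% = reference inhibitor wells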
# MITF primary: blocks human microphthalmia-associated transcription factor. AID 1259374. O75030. 0.91% of 650,000 active. inhibition, % at 2.6 µM. AlphaScreen MITF homodimerization, bead proximity signal; in the data active means inhibition above about 50%;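 further: 0% = vehicle wells with protein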
# GPR151 conf act: human GPR151 activation, confirmation screen; shares compounds with GPR151 activ; GPR151 PathHunter beta-arrestin cells, luminescence, 90 min; % of EA-reagent control over plate median; activation, % at 11.2 µM; 6,700 tested, under 10 active;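 active means mean percent activation across replicates above the confirmation screen cutoff of 4.91%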
# GPR119 ag: GPR119 activation, counter-screen for GPR151 activators; 0.3% of 6,700 active; shares compounds with GPR151 activ; activation, % at 11.2 µM; GPR119 PathHunter beta-arrestin cells, luminescence, 90 min; 0 = compound-well median, 100 = enzyme-acceptor control;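 active means mean percent activation in the counterscreen above 29.09%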;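 further: counterscreen on off-target GPR119 to flag nonselective hits from the GPR151 activator screen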
# * marks the source's active call; other numbers are inactive results; nt = no result given.
SMILES,FBW7 activator,GPR151 activ,TEAD-YAP block,MITF primary,GPR151 conf act,GPR119 ag
CCC(C)NCCOc1ccc([N+](=O)[O-])cc1 (configuration not stated),0,6.6*,5,-14,0,6
COc1ccc(CNC(=O)CN(C)S(=O)(=O)c2ccc(Cl)cc2)cc1,0,5.4*,4,13,0,-5
COc1cc(OC)cc(-n2nc(C(=O)N3CCCCC3)c3ccccc3c2=O)c1,0,13*,6,10,0,0
O=C(CN1CCCCCC1)N/N=C/c1ccccc1F,0,7.2*,-1,18,-1,2
COc1ccc(CCNc2ccnc(Nc3ccc(N4CCOCC4)cc3)n2)cc1,0,8.3*,78*,10,3,60*
CC(C)CC1=NN2C(=N)/C(=C/c3ccc(-c4cc(Cl)cc(Cl)c4)o3)C(=O)N=C2S1,0,-1,0,-18,nt,nt
Cc1ccc(NC(=O)CSc2cn(Cc3ccc(F)cc3)c3ccccc23)cc1,0,7.0*,-2,5,-1,-4
COC(=O)c1cccc([N+](=O)[O-])c1CS(=O)(=O)c1ccccc1,0,0,-8,12,nt,nt
N#C/C=C(\c1ccc(F)cc1)N1CCOCC1,0,8.4*,3,-14,-1,-4
CC(C)(C)N1C(=O)c2ccc(C(=O)Nc3ccc([N+](=O)[O-])cc3Cl)cc2C1=O,0,6.6*,4,4,0,0
O=C(O)C1CSC(c2ccsc2)N1 (configuration not stated),1,5.3*,2,23,0,-2
Cc1noc(C)c1-c1cc(NCCCN2CCCC2=O)ncn1,0,5.9*,-4,2,-1,-7
NS(=O)(=O)c1ccc(Nc2nccc(N[C@H]3CCCNC3)n2)cc1,0,0,-18,-3,nt,nt
Cc1[nH]c2ccccc2c(=O)c1Br,0,5.6*,7,11,0,7
Nc1ccc(Br)cc1C(=O)N1CCN(c2ccccc2)CC1,0,1,-3,-7,nt,nt
O=C(CCc1nnc(-c2ccsc2)o1)N1CCCCC1CCc1ccccn1 (configuration not stated),0,6.5*,-21,11,1,2
CCN1CCN(C(=O)/C(C#N)=C/c2cc(C)n(C3CCCC3)c2C)CC1,1,-2,-15,15,nt,nt
COc1cccc(CCN2C(=O)CCC2CCNCc2cccc(F)c2)c1 (configuration not stated),0,5.1*,5,1,0,6
CN1CCC(N(C(=O)CCC(=O)O)C2CC2)CC1,0,8.8*,4,-3,-1,-8
CC(C)C[C@H]1C(=O)N2CCN(C(=O)c3cccc(F)c3F)C[C@@H]2C(=O)N1C,1,6.6*,3,11,0,14
CSc1ccc(S(=O)(=O)N2CCN(Cc3ccccc3)CC2)cc1,1,-2,-4,20,nt,nt
O=C(Nc1ccc(-n2cccn2)cc1)C1CC12CCN(C(=O)COc1ccccc1)CC2 (configuration not stated),0,0,12,2,nt,nt
CC(=O)N1CCN(C(=O)c2ccc3c(c2)OCO3)CC1,0,5.5*,3,-2,0,-3
CCOc1cc(C=C2C(=O)NC(=O)NC2=O)ccc1OS(=O)(=O)c1ccc(OC)cc1,0,6.0*,6,-11,1,4
COc1cccc(C(=O)O/N=C(\N)c2cccnc2)c1,0,-4,-41,9,nt,nt
SMILES,FBW7 activator,GPR151 activ,TEAD-YAP block,MITF primary,GPR151 conf act,GPR119 ag
N#Cc1c(-c2cccc([N+](=O)[O-])c2)c(C#N)c(=O)n(N)c1N,0,1,7,-1,nt,nt
O=C1NC(=S)S/C1=C\c1ccc(I)o1,0,-1,-1,48,nt,nt
CCCCSc1nnc2c(n1)OC(c1ccccc1OCC(=O)OCC)Nc1ccccc1-2 (configuration not stated),0,5.1*,-23,-5,0,4
NC(=O)C1(N2CCCCC2)CCN(C(=S)Nc2ccc(F)c(Cl)c2)CC1,0,5.1*,-1,13,0,6
NC(=O)COc1ccc(NC(=O)c2cncc(Br)c2)cc1,0,6.1*,-13,-1,-1,-15
CCCC(=O)ON1C(=O)c2cccc3cccc(c23)C1=O,0,5.5*,-3,20,0,14
CC1=Nc2cc(C(=O)NCCN3CCOCC3)ccc2Sc2ccc(Cl)cc21,0,-1,1,9,nt,nt
COc1ccc(N2CCN(C(=O)c3ccc(OC(C)=O)cc3)CC2)cc1,0,-1,-1,14,nt,nt
Cn1nccc1Nc1nc(C(=O)NCc2cccnc2)cs1,0,5.3*,-3,-2,-1,-13
CCN(CC)c1nc(NCCO)nc(N2CCN(c3ccccn3)CC2)n1,0,7.6*,5,14,0,-4
Cc1cc(OCCN2CCCCCC2)ccc1[N+](=O)[O-],0,-1,-4,20,nt,nt
Cc1c(Cl)cccc1NC(=O)C1CCCN(c2nnc(N3CCCC3=O)s2)C1 (configuration not stated),0,-2,-2,-4,nt,nt
O=C(CSCc1c(Cl)cccc1Cl)N1CCOCC1,0,-1,-9,-9,nt,nt
COC(=O)c1ccccc1NC(=O)COc1ccc(C=O)cc1,0,8.0*,0,1,0,-10
CCn1c(O)c(/C=C2\C=Nc3ccc(Br)cc32)sc1=O,0,1,-9,15,nt,nt
CCC[C@@H]1NC(=O)[C@@H]2C[C@H](NCc3cc4ccccc4s3)CN2C1=O,0,5.6*,1,10,0,13
Cc1cc(=O)[nH]c(N/N=C/c2cc(C)c(/C=N/Nc3nc(C)cc(=O)[nH]3)cc2C)n1,0,0,-2,2,nt,nt
Cc1ccc(Nc2nc(C)cc(N3CCN(C(=O)c4cnccn4)CC3)n2)cc1,0,0,18,-5,nt,nt
CCOc1ccc(OCC(=O)Nc2ccc(OC)cc2[N+](=O)[O-])cc1,0,-1,11,13,nt,nt
Cc1ccc2c(c1)CN(CC(=O)NCc1cc(-c3ccccc3)n[nH]1)CC(C)O2 (configuration not stated),0,5.2*,-2,6,1,7
CSc1ccccc1C(=O)Nc1nnc(C2=COCCO2)o1,-1,-1,6,9,nt,nt
Cc1ccc2nc(-c3ccccc3)cc(C(N)=O)c2c1,0,3,-4,-1,nt,nt
Cc1ccc(S(=O)(=O)NC(=O)N2c3ccccc3CCc3ccccc32)cc1,0,7.4*,-1,-4,-1,-13
O=C(O)C1C(C(=O)Nc2ccccc2)C2C=CC1C21CC1 (configuration not stated),0,7.5*,3,6,1,16
O=C1CCCN1CCn1cnc2c(NCCO)nc(N3CCN(c4ccccn4)CC3)nc21,0,2,-1,17,nt,nt

# Screening data deposited in PubChem BioAssay by The Scripps Research Institute Molecular Screening Center.
